# This excerpt belongs to a sample that is enriched for hits.
# IDH1 mut inh = IDH1 R132H (human) inhibition | O75874 | IDH1 R132H reductase, diaphorase/resazurin fluorescence, 60 min | inhibition, % at 10 µM | 70,000 tested, 0.18% active; in the data active means inhibition above about 34%;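 further: 0% = DMSO and 100% = no enzyme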
# * hit, by the source's call.
SMILES,IDH1 mut inh
CC(/C=C/C(=O)NO)=C\c1ccccc1OC[C@@H]1C=C2c3cccc4[nH]cc(c34)C[C@H]2N(C)C1,0
CCCN1CCc2cc(O)cc3c2[C@H]1Cc1ccc(O)c(O)c1-3,44*
CN1CCc2cc(O)cc3c2[C@H]1Cc1ccc(O)c(O)c1-3,18
